The list is not random: actives were taken first. Their share in the collection is about 1.5%.
PP5 primary: PP5 phosphatase inhibitors, primary screen, biochemical, fluorescence; Serine/threonine-protein phosphatase 5 (Homo sapiens), P53041; purified PP5c, OMFP substrate fluorescence; inhibition, % at 6.7 µM; hit rate 0.18% among 320,000;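 active means inhibition above the campaign's mean inhibition across all tested compounds plus 3 SD, cut at about 9.5% in these data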;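 further: 0% = DMSO only and 100% = 100 µM cantharidin control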
STK33 inh: inhibitors of purified STK33 kinase, primary screen, biochemical, ADP-Glo luminescence, homogeneous, cell-free | hit rate 0.073% among 320,000 | MBP phosphorylation | Serine/threonine-protein kinase 33 (Homo sapiens), Q9BYT3 | inhibition, % at 10 µM;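 active means inhibition at or above 25%, using the most active replicate where run in duplicate; inactive means inhibition below 25%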
Target sequence (Q9BYT3 whole entry, looked up): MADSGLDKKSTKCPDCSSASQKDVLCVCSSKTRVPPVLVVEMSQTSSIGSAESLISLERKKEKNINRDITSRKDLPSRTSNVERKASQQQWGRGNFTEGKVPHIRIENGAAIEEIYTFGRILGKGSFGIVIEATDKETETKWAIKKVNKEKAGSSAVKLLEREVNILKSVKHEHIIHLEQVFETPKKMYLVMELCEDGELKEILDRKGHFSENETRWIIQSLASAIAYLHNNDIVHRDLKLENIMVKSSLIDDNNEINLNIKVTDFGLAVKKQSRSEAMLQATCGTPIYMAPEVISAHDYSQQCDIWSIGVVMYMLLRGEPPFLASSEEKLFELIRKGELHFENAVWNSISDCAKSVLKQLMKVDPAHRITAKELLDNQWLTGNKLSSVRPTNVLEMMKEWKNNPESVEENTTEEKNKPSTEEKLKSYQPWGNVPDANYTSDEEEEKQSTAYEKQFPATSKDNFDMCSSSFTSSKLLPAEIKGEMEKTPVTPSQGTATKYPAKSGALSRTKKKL
HIF activator: HIF pathway transcriptional activators, primary screen, cell-based, U2OS HRE-luciferase, luminescence. U2OS HRE-luciferase reporter; normalized: DMSO 0%, desferrioxamine 100%. activation, % at 7.5 µM (by protocol). hit rate 0.32% among 300,000. AID 1910, 2009;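 active means mean activation of at least 10% of the iron chelator positive control signal, with at least half of replicates also reaching 10%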
PP1 counter: PP1-alpha phosphatase inhibitors, primary screen, counter-screen for PP5 inhibitor project, biochemical, fluorescence, OMFP substrate, single point; Serine/threonine-protein phosphatase PP1-alpha catalytic subunit (Homo sapiens), P62136; purified PP1alpha; inhibition, % at 6.7 µM; hit rate 0.9% among 320,000;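 active means inhibition above the mean inhibition of all tested compounds plus 3 SD, computed separately for each screening campaign, cut at about 15% in these data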
Dyrk1A ADPGlo: rat Dyrk1A kinase inhibitors, primary screen, biochemical, single point, plate reader. hit rate 0.43% among 310,000. ADP-Glo luminescence, NFATc1 peptide. inhibition, % at 12.5 µM; in the data active means inhibition above about 50%;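 further: plate controls were vehicle with enzyme for no effect and no enzyme for full effect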
* hit, by the source's call.

`O=[N+]([O-])c1cc(S(=O)(=O)c2ccc(O)c([N+](=O)[O-])c2)ccc1O` gave PP5 primary 0, STK33 inh -2, HIF activator 36*, PP1 counter -1 and Dyrk1A ADPGlo -6.
For COC(/C(C)=C/C=C/C(C)=C/c1coc(C)n1)C(C)C1CC(O)C2(C)OC2C=CC(C)C2CC(CC(=O)O2)CC2OC2C(=O)O1 (centres undefined) the results were Dyrk1A ADPGlo -2.
COc1ccc(OC)c(NC2=NCCS2)c1 was read as PP5 primary 0, STK33 inh 0, HIF activator -1, PP1 counter 2 and Dyrk1A ADPGlo -6.
`C=C(C)CSc1nnc([C@@H](N)Cc2c[nH]c3ccccc23)o1` gave PP5 primary 1, STK33 inh 0, HIF activator 0, PP1 counter 1 and Dyrk1A ADPGlo 1.
Screening CCn1nc(-c2cccs2)nc2c(=O)n(C)c(=O)nc1-2 returned Dyrk1A ADPGlo 63*.
O=C(NN=Cc1ccc(N(CCCl)CCCl)cc1)C(=O)c1c[nH]c2ccccc12 was read as Dyrk1A ADPGlo 0.
`NC(N)=N/N=C/c1cn(-c2ccccc2)nc1-c1cccs1` gave PP5 primary 5, STK33 inh 4, HIF activator -10, PP1 counter 17* and Dyrk1A ADPGlo -2.
Screening COC(=O)C1=C(c2ccc(F)cc2OCc2ccccc2)C[C@@H]2CC[C@H]1N2C(=O)NC1CCCCC1 returned PP5 primary 1, STK33 inh -2, PP1 counter 10 and Dyrk1A ADPGlo 6.
`NC(Cc1cc(O)c(O)cc1O)C(=O)O` (centres undefined) gave PP5 primary 0, STK33 inh -2 and PP1 counter 69*.
COc1ccc(OC)c(NC2=NCCCS2)c1 was read as PP5 primary 1, STK33 inh -1, HIF activator 37* and PP1 counter -4.
`O=c1[nH]c(=S)[nH]c(O)c1/C=C1/C=c2ccccc2=N1` gave PP5 primary 1, STK33 inh -1, HIF activator 1, PP1 counter 4 and Dyrk1A ADPGlo -3.
For C[C@H]1CCCC(=O)CCC/C=C/c2cc(O)cc(O)c2C(=O)O1 the results were PP5 primary 4, STK33 inh 28*, HIF activator 0, PP1 counter 0 and Dyrk1A ADPGlo -5.
C[C@]12CCC3C(CC[C@H]4C[C@H](O)[C@H](O)C[C@]34C)C1CC[C@@H]2O (some centres undefined) was read as Dyrk1A ADPGlo -3.
For CC(C)Cc1nnc(NC(=O)CCC(=O)N2CCC3(CC2)OCCO3)s1 the results were PP5 primary -1, STK33 inh -1, HIF activator 21*, PP1 counter -4 and Dyrk1A ADPGlo 4.
For COC(=O)C1=C(c2ccc(OC(F)(F)F)cc2)C[C@@H]2CC[C@H]1N2C(=O)NCc1cc(C)oc1C(F)(F)F the results were PP5 primary 9, STK33 inh 0, PP1 counter 6 and Dyrk1A ADPGlo -3.
Screening Cc1cccc(OCCn2cccc2/C=C2/C(=O)NC(=O)N(Cc3ccco3)C2=O)c1 returned PP5 primary 2, STK33 inh -1, HIF activator 592* and PP1 counter 3.
For COc1cc2c(cc1O)C[C@H]1NCCc3cc4c(c-2c31)OCO4 the results were PP5 primary 3, STK33 inh 7, HIF activator 1, PP1 counter 4 and Dyrk1A ADPGlo 72*.
`O=C(Nc1ccccc1)c1c(O)[nH]c(=S)[nH]c1=O` gave PP5 primary -6, STK33 inh 1, HIF activator -8, PP1 counter 16* and Dyrk1A ADPGlo 2.
`COC(=O)C12OCC34C(CC5C(C)=C(O)C(=O)CC5(C)C3C(O)C1O)OC(=O)C(OC(=O)/C=C(\C)C(C)C)C24` (centres undefined) gave Dyrk1A ADPGlo 5.
Screening COc1ccc(-n2c(/C=C/c3ccc(O)cc3)nc3ccccc3c2=O)cc1 returned PP5 primary 0, STK33 inh 1, HIF activator 0, PP1 counter 1 and Dyrk1A ADPGlo 3.
Oc1cc2c(cc1O)[C@H]1c3ccccc3CN[C@@H]1CC2 was read as PP5 primary 3, STK33 inh 28*, HIF activator 0 and PP1 counter -5.
For CC(=O)OC1C(=O)OCC23CCC4(C)OC4C2OC2CC(OC(=O)C=CC=CC(=O)OCCC1C)C3(C)C21CO1 (centres undefined) the results were Dyrk1A ADPGlo 1.

Screens as filed in PubChem BioAssay.
